Screening data from PubChem BioAssay.
DAX1 inh-1: inhibitors of human orphan nuclear receptor DAX1 (NR0B1) | P51843 | HEK293 Gal4-DAX1 luciferase reporter, luminescence | inhibition, % at 6.75 µM | 0.99% of 340,000 active;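 active means inhibition above the mean over all tested compounds plus 3 SD, cut at about 4.2% in these data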;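 further: 0% = DAX1-transfected cells with DMSO and 100% = empty-vector control cells with DMSO; inhibition shows as a rise in luminescence from relieved DAX1 repression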
Target sequence (P51843 207-470 limits assumed): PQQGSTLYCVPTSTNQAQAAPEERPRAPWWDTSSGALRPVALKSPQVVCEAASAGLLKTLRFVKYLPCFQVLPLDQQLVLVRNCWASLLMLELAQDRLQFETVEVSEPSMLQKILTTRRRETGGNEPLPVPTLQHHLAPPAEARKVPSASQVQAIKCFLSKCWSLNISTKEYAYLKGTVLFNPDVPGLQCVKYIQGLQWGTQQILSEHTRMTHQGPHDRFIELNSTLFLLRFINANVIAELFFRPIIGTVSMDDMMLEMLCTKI
ssDAF-12 act: S. stercoralis DAF-12 activation, primary screen; HEK293 ssDAF-12/GRIP1 lit1-tk-luc reporter, luminescence; % of 3 µM dafachronic acid response; activation, % at 6.8 µM; 1% of 370,000 active; AID 652126;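 active means activation above the mean over all tested compounds plus 3 SD, cut at about 0.9% in these data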;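 further: 0% = DMSO-only wells and 100% = 3 µM delta7-dafachronic acid wells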
hcDAF-12 act: activates DAF-12 receptor from parasite H. contortus; activation, % at 6.8 µM; HEK293 hcDAF-12 lit1-tk-luc reporter, luminescence; 0% DMSO, 100% Δ7-dafachronic acid; 1.4% of 370,000 active; AID 652067;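 active means activation above the mean of all tested compounds plus 3 SD, cut at about 5.5% in these data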;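 further: 100% = response to 3 µM Δ7-dafachronic acid high control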
hgDAF12 agonist: agonists of H. glycines DAF-12 nuclear receptor; HEK293 GAL4-hgDAF12 UAS-luciferase reporter, agonist luminescence; normalized to butyrate control; activation, % at 6.8 µM; 1.8% of 370,000 active; AID 687014;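 active means activation above a cutoff set at the mean of all screened compounds plus 3 SD, cut at about 10% in these data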;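 further: 0% = DMSO wells and 100% = sodium butyrate wells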
DAX1 inh-2: blocks DAX1 repression of SF-1 activated StAR promoter | HEK293T StAR-luciferase reporter, SF-1/DAX-1 repression relief | inhibition, % at 6.8 µM | 1.1% of 370,000 active | AID 652010;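 active means inhibition above the mean over all tested compounds plus 3 SD, cut at about 3.6% in these data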;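 further: 0% = DAX-1 cells with DMSO and 100% = cells lacking DAX-1 with DMSO; higher inhibition means more luminescence from relief of DAX-1 repression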
DAX1 inh confirm: NR0B1 (human) inhibition, confirmation | shares compounds with DAX1 inh-2 | HEK293T StAR-promoter luciferase reporter, SF-1/DAX-1 repression | inhibition, % at 6.8 µM | 87% of 2,400 active | AID 652134;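 active means inhibition above the average of every tested compound plus 3 SD, cut at about 3.8% in these data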;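 further: 0% = DAX-1 cells with DMSO and 100% = no DAX-1 control cells with DMSO; active compounds raise luminescence by relieving repression of the StAR reporter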
SF1 mutant ctr: nonselective inhibitor or artifact in SF-1 mutant DAX1 counter-screen. AID 652136. inhibition, % at 6.8 µM. shares compounds with DAX1 inh-2. 78% of 2,400 active. HEK293 StAR-luciferase, SF-1 AF2 mutant, luminescence;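 active means inhibition above the mean of all tested compounds plus 3 SD, cut at about 3% in these data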;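 further: 0% = DAX-1 transfected cells with DMSO and 100% = cells without DAX-1 with DMSO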
LXRb hcDAF ctr: LXR-beta agonism as hcDAF-12 counter-screen | activation, % at 6.8 µM | 3,400 tested, under 10 active | HEK293 Gal4-LXR tk-luc reporter, luminescence, 24 h; normalized: DMSO 0%, positive control 100% | shares compounds with hcDAF-12 act | AID 743027;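 active means mean percent activation of the reporter above a cutoff set as the average over tested compounds plus their standard deviation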
hcDAF12 ag: confirmation of H. contortus DAF-12 agonists; shares compounds with hcDAF-12 act; HEK293 hcDAF-12 lit1-tk-luc reporter, luminescence; % of Δ7-dafachronic acid response; activation, % at 6.8 µM; 61% of 3,400 active; AID 743032;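 active means mean activation across triplicate tests above the threshold derived from the earlier primary screen, cut at about 5.5% in these data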;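 further: 0% = DMSO only wells and 100% = 3 µM Δ7-dafachronic acid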
hgDAF12 conf: hgDAF-12 agonism, confirmation assay. shares compounds with hgDAF12 agonist. HEK293 GAL4-hgDAF12 luciferase reporter, agonist mode; percent of butyrate response. activation, % at 6.8 µM. 80% of 3,300 active;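 active means mean activation over triplicate wells above the hit cutoff derived from the earlier primary screen, cut at about 11% in these data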;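 further: 0% = DMSO low control and 100% = 2 mM sodium butyrate high control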
LXRb DAF12 ctr: LXR-beta agonism as DAF-12 counter-screen; 3,300 tested, under 10 active; shares compounds with hgDAF12 agonist; AID 743051; activation, % at 6.8 µM; HEK293 Gal4-LXR luciferase reporter, 24 h;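 active means mean activation of the triplicate above a set limit carried over from the primary screen, none filed active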
Active calls of the source: *; / = no result shown. Only some compounds are listed: those with a hit (about 4.1% of all), similar ones and a draw of the others.

SMILES	DAX1 inh-1	ssDAF-12 act	hcDAF-12 act	hgDAF12 agonist	DAX1 inh-2	DAX1 inh confirm	SF1 mutant ctr	hgDAF12 conf	LXRb DAF12 ctr	others
COC(=O)c1ccc(NC(=O)C2CCN(C(=O)Nc3ccccc3)CC2)cc1	1	0	-1	0	1	/	/	/	/
COc1cc2c(cc1OC)CN(C(=O)c1cccc(S(=O)(=O)N3CCc4ccccc43)c1)CC2	-1	-1	-2	-6	-2	/	/	/	/
Nc1c(-c2ccccc2)cnc2cc(-c3ccccc3)nn12	5.6*	0.9*	2	22*	6.0*	16*	7.7*	26*	1
Nc1ccn([C@@H]2O[C@H](C(=O)N[C@H](Cc3ccccc3)C(=O)N3CCN(C(=O)N4CCOCC4)CC3)[C@@H](O)[C@H]2O)c(=O)n1	/	-1	-2	4	1	/	/	/	/
CC(OC(=O)c1ccc2c(c1)OCCO2)C(=O)c1ccccc1 (stereo unspecified)	4.9*	1	7.3*	14*	12*	11*	6.8*	16*	1	LXRb hcDAF ctr=2;hcDAF12 ag=7.8*
COc1cccc(-c2cc(C(=O)NC3CCCC3)no2)c1	2	0	5	20*	5.0*	9.9*	5.3*	16*	1
COc1cc(OC)cc(C(C)c2ccc(C)cc2)c1 (stereo unspecified)	/	-1	-1	4	/	/	/	/	/
NC(=O)C12NC(Cc3ccccc31)c1ccccc12 (stereo unspecified)	/	-1	-1	1	-1	/	/	/	/
CCOC(=O)[C@]12CCCC=C1N(CCCOC)C(=O)[C@@H]2CC(=O)NCC1CCCCC1	/	0	-2	-3	0	/	/	/	/
C=CCNc1nc(-c2ccc3c(c2)OCCO3)cs1	2	1.1*	6.7*	20*	14*	16*	7.4*	18*	1	LXRb hcDAF ctr=2;hcDAF12 ag=7.5*
NC(=O)c1ccccc1NC(=O)/C=C/c1cccc(Cl)c1	1	-1	2	8	1	/	/	/	/
Cc1ccc(C(=O)NC2CCC(C)CC2)s1 (stereo unspecified)	1	1.0*	4	19*	14*	15*	6.6*	18*	1
COc1ccc(/C=N/Nc2nc3ccccc3o2)cc1O	0	1	12*	15*	5.5*	5.4*	2	7	1	LXRb hcDAF ctr=1;hcDAF12 ag=6.6*
O=C(Nc1ccc2c(c1)CCC2)Nc1ccccc1F	0	1	8.6*	16*	16*	13*	8.5*	22*	1	LXRb hcDAF ctr=2;hcDAF12 ag=8.6*
COc1ccccc1C(=O)NNC(=O)c1cccc(Cl)c1	1	1	13*	17*	5.6*	14*	7.9*	16*	1	LXRb hcDAF ctr=1;hcDAF12 ag=7.5*
CC(=O)Nc1ccc(NC(=O)COc2ccc3c(c2)CCC3)cc1	2	-1	0	-1	0	/	/	/	/
NC(=O)c1ccccc1N/C=C/C(=O)c1ccc(Cl)cc1Cl	-1	0	8.1*	16*	6.3*	17*	7.6*	17*	1	LXRb hcDAF ctr=1;hcDAF12 ag=8.2*
O=C(Nc1ccccc1F)Nc1ccccc1F	-1	-1	1	10	1	/	/	/	/
Cc1ccc2nc(-c3ccc(NC(=O)COC(=O)c4ccc(Br)o4)cc3)sc2c1	5.7*	3.0*	18*	28*	6.6*	9.7*	4.2*	24*	1	LXRb hcDAF ctr=2;hcDAF12 ag=13*
Cc1ccccc1-c1cccc([C@@H]2C[C@H]3[C@H](CON3C)CN2C(=O)CCc2ccccc2)c1	-1	-1	0	-5	-2	/	/	/	/
CN(C)CCCN1CC(=O)N2CCc3ccc(Br)cc3C2CC1=O (stereo unspecified)	/	-1	1	0	1	/	/	/	/
